Records with an inconclusive call do not appear. Entries that show only a call come without a potency. Activity calls are given as the source filed them. The call rests on the fitted dose curve; in most records, active means well fitted inhibition curve with a large enough effect; inconclusive means small, poorly fitted or top-dose-only effect; inactive means no such curve, though single readings can be large or run the other way.
test: Confirmatory fluorescence-based thiol-reactive (MSTI) qHTS assay for identification of artifact compounds; conditions: MSTI thiol-reactivity probe, 1 h; series mostly up to 39.2 µM
Outline: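 MSTI 4 uM final, PBS pH 7.4 + 2% DMSO; 1 h RT, dark; Ex/Em 525/598 nm; % inhibition vs Acetyl-MSTI (0%) and MSTI (100%), 4-parameter Hill fit.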
Potency means the concentration at half of the fitted maximal effect.

Compound | Potency
Nc1c(N=Nc2ccc([N+](=O)[O-])cc2)c(S(=O)(=O)O)cc2cc(S(=O)(=O)O)c(/C=C/c3ccccc3)c(O)c12 | 0.0612 µM (active)
COc1ccc(-c2oc3cc(O[C@@H]4OC(CO)C(O)C(O)C4O)c(OC)c(O)c3c(=O)c2OC)cc1O (some centres not stated) | inactive
CCCCCCCCCCCCCCCC(=O)N[C@H](CN1CCOCC1)[C@H](O)c1ccccc1 | 12.2 µM (active)
O=C(CSc1nnc(-c2cccc(F)c2)c(-c2cccc(F)c2)n1)NC1CCCCC1 | inactive
O=C1CC(c2ccc(O)c(O)c2)Oc2cc(O)cc(O)c21 (configuration not stated) | inactive
Nc1ccc(F)cc1F | inactive
CCc1cccc(NC(=O)CN2CCCN(Cc3cccc(C)c3)S2(=O)=O)c1 | inactive
CCOC(=O)c1c(NC(=O)c2ccc(S(=O)(=O)N(CC)CC)cc2)sc2c1CCCCC2 | inactive
Cc1ccc(C)c(N2CCN(S(=O)(=O)c3cc(Br)cc4c3N(C(=O)C3CC3)CC4)CC2)c1 | inactive
O=c1c2ccccc2nc2sc(NS(=O)(=O)c3ccc4c(c3)CCC4)nn12 | inactive
COc1ccc(NC(=O)C(=O)Nc2ccc3nc4n(c(=O)c3c2)CCCCC4)c(OC)c1 | inactive
Cc1nn(C(=O)COc2ccccc2Br)c(C)c1Sc1ccccc1 | inactive
O=C(NCCSc1c(-c2ccc(Br)cc2)[nH]c2ccccc12)c1ccc(S(=O)(=O)N2CCOCC2)cc1 | inactive
Cc1c(O)cc(O)c2c(=O)c(-c3ccc(O)cc3)coc12 | inactive
COc1ccc2oc(=O)cc(CN3CCN(C(=O)c4ccccc4F)CC3)c2c1 | inactive
CCCS(=O)(=O)N1CCCC(C(=O)NCCCOC)C1 (configuration not stated) | inactive
Ic1ccc(Nc2nc(NCCN3CCOCC3)nc(N3CCOCC3)n2)cc1 | inactive
